From PubChem BioAssay AID990 (National Center for Advancing Translational Sciences (NCATS), 2007)
Activity calls are given as the source filed them.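 Rule for the calls: active = compound that made reporter-free parental cells show up as glowing objects under laser imaging, so likely a fluorescent false positive; inactive = the rest.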

Assay: Parental Cell Counter Screen Assay for Epigenetic Modulators
Conditions: parental c127i cells, compound fluorescence imaging, 30 h
Text: NIH Molecular Libraries Screening Centers Network [MLSCN] NIH Chemical Genomics Center [NCGC] MLSCN Grant: 1 X01 MH079860-01 Assay Provider: Elisabeth D. Martinez, University of Texas SW Medical Center NCGC Assay Overview: This assay is a counter screen for the Locus Derepression (LDR) assay (PubChem AID 597). The LDR assay detects the derepression of a GFP reporter that is stably integrated in a region of the genome of murine c127i mammary cells that is presumably silenced. Compounds that cause derepression of the locus to express GFP are identified by enumerating GFP positive cells using a laser-scanning microplate cytometer. […] Compounds active in the parental c127i cells are likely fluorescent.
NCGC Assay Protocol Summary: Two hundred and fifty cells in 5 uL per well were dispensed into black, clear-bottom 1536-well plates. Twenty-three nL compound was transferred to the assay plate and cells were incubated 30 hours at 37 C. Medium was removed, cells were washed two times with PBS, and fluorescent cells were enumerated as objects between the sizes of 20 to 120 um width and depth using a laser-scanning microplate imager (Acumen Explorer Ex3, TTP Labtech).

For `CN1CSC(=S)N(C)C1`, the outcome was “inactive”.
